Screens from PubChem.
A3G deaminase: blocks human APOBEC3G single-stranded DNA deamination. inhibition, % at 20 µM. actives 0.28% (n = 330,000). recombinant A3G, ssDNA deamination FAM/TAMRA fluorescence. Q9HC16. AID 493012;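 active means inhibition of at least 40% at 20 µM, with no more than 30% in the related APOBEC3A deaminase screen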
ADAM17 inh: inhibits human ADAM17. P78536. recombinant ADAM17, EDANS/DABCYL FRET peptide cleavage. inhibition, % at 6.95 µM. AID 720648. actives 0.83% (n = 370,000);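 active means inhibition above the mean of compounds lying between control limits plus 3 SD, set per campaign, cut at about 8.5% in these data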
A3A deaminase: human APOBEC3A DNA deaminase inhibition | P31941 | recombinant A3A, FAM/TAMRA ssDNA deamination fluorescence | inhibition, % at 20 µM | actives 0.41% (n = 330,000) | AID 493011;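 active means at least 40% inhibition at 20 µM here, with at most 30% in a related deaminase screen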
ADAM10 inh: inhibitors of human ADAM10; recombinant ADAM10, EDANS/DABCYL FRET peptide cleavage, 3 h; inhibition, % at 7 µM; actives 0.62% (n = 370,000);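 active means inhibition above a per-campaign cutoff equal to the mean of compounds falling between control-based bounds plus 3 SD, cut at about 20% in these data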
Target sequence (O14672 214-748 limits assumed): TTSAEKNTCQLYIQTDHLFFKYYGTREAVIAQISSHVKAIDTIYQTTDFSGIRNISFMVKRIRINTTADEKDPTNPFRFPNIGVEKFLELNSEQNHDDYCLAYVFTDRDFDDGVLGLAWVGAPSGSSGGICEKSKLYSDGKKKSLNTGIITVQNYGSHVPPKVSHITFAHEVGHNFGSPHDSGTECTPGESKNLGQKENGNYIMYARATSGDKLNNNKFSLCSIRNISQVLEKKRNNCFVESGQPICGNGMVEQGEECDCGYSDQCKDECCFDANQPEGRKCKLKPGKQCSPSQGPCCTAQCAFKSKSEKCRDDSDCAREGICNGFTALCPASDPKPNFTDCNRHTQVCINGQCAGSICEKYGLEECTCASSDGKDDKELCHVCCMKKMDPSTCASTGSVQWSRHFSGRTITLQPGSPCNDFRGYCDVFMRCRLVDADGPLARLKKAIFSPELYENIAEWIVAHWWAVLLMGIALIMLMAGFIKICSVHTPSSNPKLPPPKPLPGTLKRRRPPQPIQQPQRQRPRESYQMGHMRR
NRP1-CendR mod: NRP-1/CendR interaction modulation. O14786. actives 0.85% (n = 360,000). inhibition, % at 25 µM. FAM-RPARPAR peptide binding to NRP-1, fluorescence polarization. AID 602438;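 active means inhibition or corrected inhibition above about 18%, plus a signal ratio from 0.5 to 1.5, limit read from the data, passing the limit was not always enough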
ADAM10 confirm: human ADAM10 inhibition, confirmation | AID 743208 | actives 1% (n = 2,100) | inhibition, % at 6.95 µM | shares compounds with ADAM10 inh | ADAM10 QFRET peptide cleavage, EDANS fluorescence;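 active means inhibition above about 20% chosen separately for each screening run, limit read from the data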
ADAM17 ctr: inhibits human ADAM17 in ADAM10 exosite counter-screen | shares compounds with ADAM10 inh | ADAM17 QFRET peptide cleavage, EDANS fluorescence | inhibition, % at 6.95 µM | actives 0.5% (n = 2,100);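 active means mean triplicate inhibition above the solvent-only control wells' mean plus 3 SD, cut at about 12% in these data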
ADAM10 ctr: counter-screen for ADAM17 exosite inhibitors: inhibitors of human ADAM10; shares compounds with ADAM17 inh; recombinant ADAM10, EDANS/DABCYL FRET peptide cleavage, 3 h; inhibition, % at 6.95 µM; actives 47% (n = 2,900);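 active means mean inhibition over the triplicate runs exceeds the activity threshold set in the earlier primary screen, cut at about 20% in these data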
ADAM17 confirm: confirmation of inhibitors of human ADAM17. actives 65% (n = 2,900). shares compounds with ADAM17 inh. recombinant ADAM17, EDANS/DABCYL QFRET peptide cleavage. AID 743257. inhibition, % at 6.95 µM;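 active means mean inhibition across replicates above the hit cutoff set in the primary screen, cut at about 8.5% in these data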
Of the large screens only hits and unclear results are named; the others gave an inactive call (follow-up assays come after a bar, where shown). A selection: hits, their analogues and other compounds. The true share with any hit is near 2.4%.

COc1ccc([C@@H]2[C@@H]3C(=O)N(C(C)(C)C)C(=O)[C@@H]3[C@]3(Cc4ccccc4)C(=O)N(c4cccc(Cl)c4)C(=O)N23)cc1	ADAM17 inh 9.8, ADAM10 inh 36.7 | ADAM10 confirm inactive | ADAM17 ctr inactive | ADAM10 ctr 25.6 | ADAM17 confirm 14.6
CNc1nc(N)c([N+](=O)[O-])c(Nc2cccc(OC)c2)n1	none (no result: A3G deaminase, A3A deaminase, NRP1-CendR mod)
CC(C)[C@H](NC(=O)OC(C)(C)C)c1nnc(SCc2cccc(F)c2)o1	none
O=C(COC(=O)c1ccc(Sc2ncn[nH]2)c([N+](=O)[O-])c1)Nc1cccc(Cl)c1F	none (no result: A3G deaminase, A3A deaminase, NRP1-CendR mod)
CCC[C@H]1[C@@H](NC(=O)C2CCOC2)CC[C@@]23CCCN2C(=O)CCC[C@@H]13 (some centres undefined)	none (no result: A3G deaminase, A3A deaminase, NRP1-CendR mod)
CCc1ccc(/C=c2\s/c(=C\C(=O)C(C)(C)C)[nH]c2=O)cc1	ADAM17 inh 16.6, ADAM10 inh 32.9 | ADAM10 confirm inactive | ADAM17 ctr inactive | ADAM10 ctr 19.9 | ADAM17 confirm 17.0
CN1CCCC(OC(=O)c2cc(Cl)cc(Cl)c2)C1 (centres undefined)	none
CCCCN1CN2CCc3ccccc3C2CS1(=O)=O (centres undefined)	none (no result: A3G deaminase, A3A deaminase, NRP1-CendR mod)
C[C@H](NC(=O)c1nc[nH]c1C(=O)N[C@@H](CCCCNC(=O)OC(C)(C)C)C(=O)OC(C)(C)C)c1ccccc1	ADAM17 inh 12, ADAM10 inh 21 | ADAM10 confirm inactive | ADAM17 ctr inactive | ADAM10 ctr 29 | ADAM17 confirm 18
Cc1cc(C)cc(NC(=O)C2(c3ccccc3)CC2(Cl)Cl)c1 (centres undefined)	ADAM17 inh 9.9, ADAM10 inh 20 | ADAM10 confirm inactive | ADAM17 ctr inactive | ADAM10 ctr inactive | ADAM17 confirm 9.6
CC(C)Oc1ccc(CNC(=O)CC(c2ccccc2)c2cc(Cl)ccc2O)cc1 (centres undefined)	ADAM17 inh 15.5, ADAM10 inh 24.7 | ADAM10 confirm inactive | ADAM17 ctr inactive | ADAM10 ctr 33.0 | ADAM17 confirm 15.5
O=C(CCSc1ccccc1Cl)Nc1cccc([N+](=O)[O-])c1	ADAM17 inh 12.1, ADAM10 inh 29.2 | ADAM10 confirm inactive | ADAM17 ctr inactive | ADAM10 ctr 23.9 | ADAM17 confirm 11.7
Cc1cccc(NC(=O)CSCC(=O)Nc2cc(C(F)(F)F)ccc2N2CCOCC2)c1	none (no result: A3G deaminase, A3A deaminase)
Cc1ccccc1NC(=S)Nc1cccc2cnccc12	none
Cc1ccccc1-c1cnc(C(O)c2ccc(-c3ccccc3)cc2)[nH]1 (centres undefined)	ADAM17 inh 9.1, ADAM10 inh 23.0 (no result: A3G deaminase, A3A deaminase) | ADAM10 confirm inactive | ADAM17 ctr inactive | ADAM10 ctr inactive | ADAM17 confirm inactive
O=C(O)CN1C(=O)C(=O)N(Cc2c(F)cccc2Cl)C1=O	none
COc1ccccc1NC(=O)CNC(c1ccccc1)c1ccccc1	ADAM17 inh 9.0, ADAM10 inh 29 | ADAM10 confirm inactive | ADAM17 ctr inactive | ADAM10 ctr 20 | ADAM17 confirm 11
Cc1ccc(-c2c(NC(=O)Nc3ccc(F)cc3)nc3ncccn23)cc1	none (no result: A3G deaminase, A3A deaminase, NRP1-CendR mod)
Cc1ccccc1CN(CC(=O)Nc1cccc([N+](=O)[O-])c1)S(=O)(=O)c1ccc(Cl)cc1	ADAM17 inh 9.7, ADAM10 inh 21.3 | ADAM10 confirm inactive | ADAM17 ctr inactive | ADAM10 ctr 35.1 | ADAM17 confirm 19.4
O=C(C(=O)N1CCC(CNS(=O)(=O)c2ccc(C(F)(F)F)cc2)CC1)c1cc2ccccc2o1	none (no result: A3G deaminase, A3A deaminase, NRP1-CendR mod)
Cc1ccc(O)c(N=Cc2cc(Cc3ccccc3)cc([N+](=O)[O-])c2O)c1	ADAM17 inh 18.7, ADAM10 inh 37.6 | ADAM10 confirm inactive | ADAM17 ctr inactive | ADAM10 ctr 21.6 | ADAM17 confirm inactive
CC(C)NC(=O)CC(c1ccccc1)c1cc(Br)ccc1O (centres undefined)	none (no result: ADAM17 inh, ADAM10 inh)
CCOc1ccc(N(CC(=O)Nc2c(C)n(C)n(-c3ccccc3)c2=O)S(=O)(=O)c2cccc3cccnc23)cc1	none (no result: A3G deaminase, A3A deaminase, NRP1-CendR mod)
COC(=O)[C@]12C[C@H](CC(=O)NCc3ccccc3)C(=O)N(Cc3ccccc3)C1=C[C@H](C(C)(C)C)O[C@@H]2C	none (no result: A3G deaminase, A3A deaminase, NRP1-CendR mod)
O=C(COC(=O)c1ccc(Cl)c(S(=O)(=O)N2CCCCCC2)c1)Nc1ccccc1	ADAM17 inh 10.1, ADAM10 inh 20.0 | ADAM10 confirm inactive | ADAM17 ctr inactive | ADAM10 ctr 48.7 | ADAM17 confirm 27.0
CC(C)N(Cc1nc(-c2ccc(Cl)cc2)no1)C(=O)C(c1ccccc1)c1ccccc1	none
COc1nccnc1NS(=O)(=O)c1ccc(NC(=S)NC(=O)/C=C/c2ccc(F)cc2)cc1	ADAM17 inh 10, ADAM10 inh 24 | ADAM10 confirm inactive | ADAM17 ctr inactive | ADAM10 ctr inactive | ADAM17 confirm inactive
CCCCCCNC(=O)CC(c1ccccc1)c1cc(Br)ccc1O (centres undefined)	ADAM17 inh 23, ADAM10 inh 35 | ADAM10 confirm inactive | ADAM17 ctr inactive | ADAM10 ctr 41 | ADAM17 confirm 22
CCOc1cc(/C=N/O)cc(Br)c1OCc1ccc(Cl)cc1	ADAM17 inh 8.9, ADAM10 inh 25 | ADAM10 confirm inactive | ADAM17 ctr inactive | ADAM10 ctr 52 | ADAM17 confirm 21
Cc1ccc(NC(=O)C2CCN(S(=O)(=O)c3ccc4c(c3)NC(=O)C(C)S4)CC2)cc1Cl (centres undefined)	ADAM17 inh 9.4, ADAM10 inh 24 | ADAM10 confirm inactive | ADAM17 ctr inactive | ADAM10 ctr 47 | ADAM17 confirm 24
